# Where “and” joins values, the source holds several entries; their conditions need not be identical. Equal entries are not always repeated. Some structures have more than one record in an assay (separate samples or runs), and their calls can disagree. Calls of active or inactive are those of the source. How the source made its calls: active means hit-call score of the fitted dose curve at least 0.9, where 1 is the maximum; inactive means score below 0.9.
# Read-out: E-selectin (Homo sapiens) (UniProt P16581)
# Assay: BSK_3C_Eselectin: BioMAP Diversity Plus: 3C Assay for Eselectin Biomarker Activity (AID 2283015)
# Conditions: primary human endothelial cells (HUVEC); actives raise or lower the signal
# Procedure: BSK_3C is a cell-based, multiplexed-readout assay that uses umbilical vein endothelium, a human vascular primary cell, with measurements taken at 24 hours after chemical dosing in a 96-well plate.BSK_3C_Eselectin is an assay component measured in the BSK_3C assay. It measures E-selectin antibody related to regulation of gene expression using ELISA technology.Data from the assay component BSK_3C_Eselectin was analyzed into 1 assay endpoint. This assay endpoint, BSK_3C_Eselectin, was analyzed with bidirectional fitting relative to DMSO as the negative control and baseline of activity. Using a type of binding reporter, gain or loss-of-signal activity can be used to understand changes in the signaling as they relate to the gene SELE. Furthermore, this assay endpoint can be referred to as a primary readout, because this assay has produced multiple assay endpoints where this one serves a signaling function. To generalize the intended target to other relatable targets, this assay endpoint is annotated to the cell adhesion molecules intended target family, where the subfamily is selectins.
# The levels of cell surface (or secreted, indicated by the prefix "s") biomarker endpoints were measured by ELISA. Overt cytotoxicity to cells in confluent adherent cultures (all systems other than the BT system) was assessed by measuring total protein levels using sulforhodamine B (SRB) staining in parallel cultures at the time of biomarker measurements, indicated as SRB endpoints. For proliferation assays for adherent cell types, individual cell types are cultured at sub-confluence and relative cell numbers quantified by SRB staining at time points optimized for each system (48 h: 3C and CASM3C systems; 72 h: BT and HDF3CGF systems; 96 h: SAg system). SRB was performed by staining cells with 0.1% SRB after fixation with 10% TCA and reading wells at 560 nm.Viability and proliferation of PBMC (T cells) was quantified by Alamar Blue reduction for the SAg and BT systems. For PBMC viability (referred to as PBMC Cytotoxicity within the assay endpoint names), cells were plated (75,000/well in a 96-well plate) and then chemical samples added for 1 h before addition of activators, SEB and TSST-1 (20 ng/mL final concentration each). Cells were incubated for 90 h. Then, Alamar Blue (20 uL/well) (Invitrogen, Cat DAL1100) was added for 6 h, and the plates were read with a fluorescence microplate reader at 546/580 nm (excitation/emission). For PBMC proliferation, cells were plated and activated as above but incubated for only 16 h prior to addition of Alamar Blue. Plates were read after 6 h.
# Sequence of E-selectin (Homo sapiens) (P16581 whole entry, looked up): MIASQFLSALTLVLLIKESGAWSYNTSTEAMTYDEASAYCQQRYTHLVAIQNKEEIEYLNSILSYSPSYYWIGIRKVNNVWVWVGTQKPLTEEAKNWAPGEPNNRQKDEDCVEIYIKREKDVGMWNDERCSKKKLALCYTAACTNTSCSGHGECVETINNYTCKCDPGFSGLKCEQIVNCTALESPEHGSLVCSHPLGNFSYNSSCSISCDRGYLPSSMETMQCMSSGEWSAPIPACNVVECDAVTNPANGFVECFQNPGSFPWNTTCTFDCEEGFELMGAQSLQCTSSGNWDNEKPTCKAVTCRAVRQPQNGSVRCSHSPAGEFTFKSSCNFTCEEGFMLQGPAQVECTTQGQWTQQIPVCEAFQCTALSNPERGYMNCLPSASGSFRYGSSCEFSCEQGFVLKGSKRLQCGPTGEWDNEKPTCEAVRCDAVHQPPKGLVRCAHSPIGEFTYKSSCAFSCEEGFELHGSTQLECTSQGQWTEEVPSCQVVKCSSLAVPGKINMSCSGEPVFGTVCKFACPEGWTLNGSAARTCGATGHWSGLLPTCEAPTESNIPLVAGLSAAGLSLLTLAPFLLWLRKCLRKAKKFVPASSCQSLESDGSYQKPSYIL
SMILES,outcome,AC50
CN(C)CCOC(c1ccccc1)c1ccccc1,inactive,–
O=C(CC(=O)C(F)(F)C(F)(F)C(F)(F)F)c1cccs1,–,51.4 µM (active) and 52.5 µM (active)
CCCCC(CC)C(=O)O (stereo not given),inactive,–
CN(CCO)S(=O)(=O)C(F)(F)C(F)(F)C(F)(F)C(F)(F)C(F)(F)C(F)(F)C(F)(F)C(F)(F)F,inactive,–
Clc1ccc(Nc2nnc(Cc3ccncc3)c3ccccc23)cc1,–,2.36 µM (active)
CCCCCc1ccc(O)cc1,–,13.5 µM (active)
C=CC(=C)CC/C=C(\C)CCC=C(C)C,inactive,–
Cc1ccc(N=Nc2c(O)ccc3ccccc23)c(C)c1,inactive,–
CCCCc1oc2ccccc2c1C(=O)c1cc(I)c(OCCN(CC)CC)c(I)c1,–,24.1 µM (active)
Cc1cccc2c1ccc1ccccc12,inactive,–
CC(=O)Nc1ccc(O)cc1,inactive,–
O=C(CCCN1CCC(O)(c2ccc(Cl)cc2)CC1)c1ccc(F)cc1,inactive,–
CC[N+](CC)(CC)Cc1ccccc1,inactive,–
CS(=O)(=O)c1ccc([C@@H](CC2CCCC2)C(=O)Nc2cnccn2)cc1Cl,inactive,–
CCCCCCCCCCCCOS(=O)(=O)O,inactive,–
Cc1[nH]nc2c1N=C(c1ccccc1Cl)c1cc([N+](=O)[O-])ccc1N2,–,3.2 µM (active)
Oc1c(Cl)cc(Cl)cc1Sc1cc(Cl)cc(Cl)c1O,–,31.1 µM (active) and 29.8 µM (active)
O=C(O)CCC(F)(F)C(F)(F)C(F)(F)C(F)(F)C(F)(F)F,inactive,–
OCCN1CN(CCO)CN(CCO)C1,–,34.1 µM (active)
Oc1ccc(Cc2ccccc2O)cc1,inactive,–

SMILES,outcome,AC50
OCC(CO)(CBr)CBr,inactive,–
CCCCC=O,inactive,–
C=COC(=O)C(C)(C)CCCCCC,–,32.7 µM (active)
CCCCCCCCCCCCCCCCCC[N+](C)(C)Cc1ccccc1,–,2.68 µM (active)
O=C(O)C(F)(F)OC(F)(F)C(F)(F)OC(F)(F)C(F)(F)OC(F)(F)C(F)(F)C(F)(F)C(F)(F)F,–,49.6 µM (active) and 49 µM (active)
CCCCCCCCCCCCCCC,inactive,–
O=S(=O)(O)C(F)(F)C(F)(F)C(F)(F)C(F)(F)C(F)(F)C(F)(F)C(F)(F)C(F)(F)C(F)(F)C(F)(F)F,inactive,10.2 µM (active)
O=C1NS(=O)(=O)c2ccccc21,inactive,–
NC(=NCCCCCCN=C(N)/N=C(\N)Nc1ccc(Cl)cc1)/N=C(\N)Nc1ccc(Cl)cc1,–,7.27 µM (active)
COCN(COC)c1nc(N(COC)COC)nc(N(COC)COC)n1,inactive,–
O=C(O)CCC(F)(F)C(F)(F)C(F)(F)C(F)(F)C(F)(F)C(F)(F)F,inactive,–
O=P(O)(O)CCC(F)(F)C(F)(F)C(F)(F)C(F)(F)C(F)(F)C(F)(F)F,inactive,–
O=C(NCc1ncc(C(F)(F)F)cc1Cl)c1c(Cl)cccc1Cl,inactive,–
CN(Cc1cnc2nc(N)nc(N)c2n1)c1ccc(C(=O)N[C@@H](CCC(=O)O)C(=O)O)cc1,inactive,–
CC(C)(C)c1ccc(O)c(O)c1,–,3.97 µM (active)
N=C(N)c1ccc(OCCCCCOc2ccc(C(=N)N)cc2)cc1,–,0.932 µM (active)
Cc1ccc(C(=O)c2ccccc2)cc1,–,28.2 µM (active)
O=C(c1ccccc1)c1ccccc1,inactive,–
C=CC(=O)OCCC(F)(F)C(F)(F)C(F)(F)C(F)(F)C(F)(F)C(F)(F)C(F)(F)C(F)(F)F,inactive,–
